In all, about 48,000 compounds went through this assay and about 13,000 (27%) showed an effect of 50% or more. The list shows a part of the results.
test system: Wolbachia pipientis; assay: Anti-Wolbachia Cell-Based Screen; assay type: functional; parameters: scale not given: in the data most compounds retested in dose-response had high values; details: 5 µM

Point of comparison: `CCc1ncc(C(=O)N(C)Cc2cc(-c3ccncc3)no2)cn1`, “Percent Effect” value -12.94%. Against it:
- CC(Cn1cncn1)NC(=O)Nc1ccc(F)cc1OCC1CC1 (centres undefined) — higher, 4.941%
- Cn1cccc1CN1CCc2ncnc(-c3cccnc3)c2CC1 — higher, 88.44%
- O=C(O)C(F)(F)F.O=C(O)C(F)(F)F.c1cncc(-c2ncnc3c2CCN(Cc2ccsc2)CC3)c1 — higher, 91.57%
- O=C(O)C(F)(F)F.O=C(O)C(F)(F)F.c1ccc(CN2CCc3ncnc(-c4cccnc4)c3CC2)nc1 — higher, 17.47%
- COc1ncnc2c1CCN(Cc1cccs1)CC2.O=C(O)C(F)(F)F — higher, -7.322%
- Cc1ccc(CN2CCc3ncnc(-c4cccnc4)c3CC2)o1.O=C(O)C(F)(F)F.O=C(O)C(F)(F)F — higher, -3.02%
- c1ccc(CN2CCc3ncnc(-c4cncnc4)c3CC2)nc1 — higher, -4.171%
- O=C(C1CCOC1)N1CCc2ncnc(-c3cccnc3)c2CC1 (centres undefined) — higher, 8.249%
- CCc1ccc(CN2CCc3ncnc(-c4cccnc4)c3CC2)o1.O=C(O)C(F)(F)F.O=C(O)C(F)(F)F — higher, 106.1%
- O=C(O)C(F)(F)F.O=C(O)C(F)(F)F.c1cncc(-c2ncnc3c2CCN(Cc2cccs2)CC3)c1 — higher, 89.28%
- CCCN(C(=O)CN1CCN(CCO)CC1)C1=CCCCC1 — higher, 10.87%
- c1cnc(NCc2noc3c2CN(C2CCOC2)CC3)nc1 (centres undefined) — higher, -0.4343%
- CS(=O)(=O)N1CC[C@@H](CC(=O)O)[C@@H](CC2=NCCc3cc(F)ccc32)C1 — higher, -4.983%
- N#Cc1cc2c(=O)n(CC(O)C(F)(F)F)ccc2[nH]c1=O (centres undefined) — lower, -28.05%
- COCCCNC(=O)C(C)(C)N(C)C1CCCC1 — higher, 11.81%
- CN(Cc1nnc(C2CC2)o1)CC1CCCN1c1cccnn1 (centres undefined) — higher, 15.59%
- Cn1c(=O)oc2cc(Nc3nccnc3C#N)ccc21 — higher, -0.7115%
- Cc1cc(CNC(=O)NCC(O)c2cccc(C(F)(F)F)c2)no1 (centres undefined) — higher, -1.276%
- Cc1nc(CN2CCc3ncnc(-c4ccccc4)c3CC2)cs1.O=C(O)C(F)(F)F — higher, -8.271%
- Cc1nc(CN2CCc3ncnc(-c4cccnc4)c3CC2)cs1.O=C(O)C(F)(F)F.O=C(O)C(F)(F)F — higher, 101.9%
- Cc1nc(CN2CCc3ncnc(-c4ccsc4)c3CC2)cs1.O=C(O)C(F)(F)F — lower, -15.15%
- CC(C)(C)CNC(=O)CNC(=O)C1CC1 — higher, -0.05069%
- CCOC(=O)c1ccc(N2CCN(Cc3c(C)nn(C)c3Cl)CC2)nc1 — higher, -11.85%
- C/C(NC(=O)c1ccco1)=C1/C(=O)C[C@@H]2[C@H]1C2(C)C — higher, 112.1%
- C/C(NC(=O)c1cccs1)=C1\C(=O)C[C@@H]2[C@H]1C2(C)C — higher, 112.6%
- CC(=O)N1CC2C[C@]2(NC(=O)c2ccco2)C1 (some centres undefined) — higher, -12.88%
- O=C(NC1CC(=O)N(C2CC2)C1)c1cccs1 (centres undefined) — higher, 3.357%
- O=C(N[C@]12CC1CN(C(=O)c1ccco1)C2)c1ccco1 (some centres undefined) — higher, -8.008%
- O=C(Nc1c(N2CCCC2)cccc1N1CCCC1)c1ccccn1 — higher, -1.766%
- CC(C)n1cccc1C(=O)N1CC[C@@H](NC(=O)c2ccccn2)[C@H](O)C1 — higher, 9.129%
- C/C(NC(=O)c1ccccn1)=C1\C(=O)C[C@@H]2[C@H]1C2(C)C — higher, 103%
- O=C(NCC1(O)CCc2ccccc2C1)c1cccs1 (centres undefined) — higher, -6.747%
- CNC(=O)[C@H]1CC[C@@H]2[C@@H](CCN2C(=O)N(C)C)O1 — higher, -9.576%
- O=C(NCCC(=O)N1CCCC1)C(OC1CCCC1)c1ccccc1 (centres undefined) — higher, -0.3907%
- O=C(O)C(F)(F)F.c1csc(CN2CCC3(CCOCC3COCC3CC3)CC2)n1 (centres undefined) — higher, 99.84%
- COCC1COCCC12CCN(Cc1nccs1)CC2.O=C(O)C(F)(F)F (centres undefined) — higher, 97.2%
- COCC1COCCC12CCN(CCc1ccccc1)CC2.O=C(O)C(F)(F)F (centres undefined) — higher, 7.834%
- O=C(O)C(F)(F)F.O=C(O)C(F)(F)F.c1cc(CN2CCC3(CCOCC3COCC3CC3)CC2)ccn1 (centres undefined) — higher, -8.349%
- COCC1COCCC12CCN(Cc1cccs1)CC2.O=C(O)C(F)(F)F (centres undefined) — higher, 99.73%
- O=C(O)C(F)(F)F.c1cc(CN2CCC3(CCOCC3COCC3CC3)CC2)co1 (centres undefined) — lower, -40.89%
- O=C(O)C(F)(F)F.c1coc(CN2CCC3(CCOCC3COCC3CC3)CC2)c1 (centres undefined) — lower, -46.4%
- CN(Cc1nc2ccccc2[nH]1)C(=O)CN(C)c1ccc(Cl)cn1 — higher, 9.224%
- CCN(CC)CCNCc1cc(O)c2cc(C)ccc2n1 — higher, 11.73%
- CO[C@H]1COC[C@@H]1NC(=O)C1(Oc2ccc(Cl)cc2)CCNCC1 — higher, 6.112%
- C[S+]([O-])CCNCc1ccc(OCc2cscn2)cc1 (centres undefined) — higher, 1.801%
- CCCN1CCN(C(=O)c2cc3ccccc3cn2)[C@H]2CS(=O)(=O)C[C@H]21 — higher, 0.5207%
- CC(C)N[C@@H]1CC[C@@H]1NC(=O)c1ccccc1OC(F)(F)C(F)F — higher, -9.491%
- Cl.c1nc(CCC2CCCN2)cc(N2CCCCCC2)n1 (centres undefined) — higher, 105.3%
- Cl.c1nc(CCC2CCCCN2)cc(N2CCCC2)n1 (centres undefined) — higher, 95.63%
- Cl.c1nc(CCC2CCCN2)cc(N2CCCOCC2)n1 (centres undefined) — higher, -10.48%
- OCC1CCCN1c1cc(N2CCC(OC3CCCC3)CC2)ncn1 (centres undefined) — higher, 10.66%
- CCc1cc(N2CCCC(c3noc(CC)n3)C2)ncn1 (centres undefined) — higher, -9.129%
- Nc1ccc(-c2cc(O)cc(CCC3CCCCN3)c2)cn1 (centres undefined) — higher, -4.594%
- CC1CCN(c2cc(CCC3CCCN3)ncn2)CC1.Cl (centres undefined) — higher, 81.62%
- CC1CCN(c2cc(-n3cnc(C(=O)N4CCSCC4)c3)ncn2)CC1 — higher, 13.65%
- CC1CCN(c2cc(NC(=O)C3CC3)ncn2)CC1 — higher, 10.56%
- O=C(O)C(F)(F)F.O=C([C@H]1CN(Cc2ccc(F)cc2)C[C@H]2OCC[C@@H]12)N1CCCO1 — higher, 1.984%
- Cc1cc(NC(=O)CN2CCOC(Cn3cccn3)C2)n(C)n1 (centres undefined) — higher, -0.9893%
- CCC1CCCN(CC(=O)Nc2oc(C)c3c(C)n[nH]c(=O)c23)C1 (centres undefined) — higher, 7.246%
- CN(Cc1ccc(OCC(=O)N2CCOCC2)cc1)S(C)(=O)=O — higher, -1.865%
- CCc1ccccc1C(=O)N1CCN(S(C)(=O)=O)[C@@H](C)C1 — higher, 7.255%
- NC(=O)CCOc1nc(-c2ccccc2Cl)no1 — higher, -3.331%
- CCOCCn1nc(C2CCNCC2)n(Cc2ccccc2)c1=O — higher, -5.43%
- CCn1c(Cn2cncn2)nnc1C1CCN(Cc2ccncc2)CC1 — higher, -0.7206%
- CCn1c(C2CCNCC2)nn(CCCc2ccccc2)c1=O — higher, 0.4782%
- CCn1c(C2CCCNC2)nn(CCn2cncn2)c1=O (centres undefined) — higher, 98.85%
- O=c1n(CCn2cccc2)nc(C2CCNCC2)n1Cc1ccccc1 — lower, -16.93%
- CCn1c(C2CCNCC2)nn(CCn2cncn2)c1=O — higher, 89.88%
- CCn1c(C2CCCN(C(=O)c3ccc[nH]3)C2)nn(CCN(C)C)c1=O (centres undefined) — higher, -8.209%
- CCCn1nc(C2CCNCC2)n(Cc2ccccc2)c1=O — lower, -22.36%
- CCn1c(C2CCNCC2)nn(CCn2ccc(C)n2)c1=O — higher, 83.74%
- FC(F)(F)c1ccc2nc([C@H]3CCN(C4CCOCC4)C3)[nH]c2c1 — higher, -2.136%
- Cc1nn(C)c(C)c1S(=O)(=O)N(C)Cc1nn(C)c(Cl)c1Cl — lower, -26.42%
- CCOCC1CN(Cc2ccco2)Cc2nccn2C1.O=C(O)C(F)(F)F (centres undefined) — higher, 99.94%
- CCN(CC)CC1CN(Cc2ccco2)Cc2nccn2C1 (centres undefined) — higher, 84.77%
- c1cncc(OCC2CN(Cc3ccco3)Cc3nccn3C2)c1 (centres undefined) — higher, -2.745%
- c1cncc(COCC2CN(Cc3ccco3)Cc3nccn3C2)c1 (centres undefined) — higher, 6.885%
- c1coc(CN2Cc3nccn3CC(Cn3cncn3)C2)c1 (centres undefined) — higher, 1.02%
- CC(C)C(C(=O)NCC1CC1)n1cnc2cc(F)c(F)cc21 (centres undefined) — higher, -9.964%
- O=C(CCc1nc(Cl)n[nH]1)NC1CCCN(CC2CCCCC2)C1 (centres undefined) — higher, -7.697%
- COc1cccc2c1OCC(NCCc1cnn(-c3ccccc3)c1)C2 (centres undefined) — higher, -5.519%
- c1cncc(OCCCNC2COc3ccccc3C2)c1 (centres undefined) — higher, 107.3%
- COc1cccc2c1OCC(NCCCOc1cccnc1)C2 (centres undefined) — higher, 86.98%
- c1cncc(OCCNC2Cc3ccccc3C2)c1 — higher, 2.244%
- c1ccc(OCCNC2CCN(c3ncccn3)CC2)cc1 — higher, -7.109%
- COc1cccc2c1OCC(NCc1cnn(-c3ccccc3)c1)C2 (centres undefined) — higher, -6.454%
- OC(CN(Cc1ccccc1)Cc1cscn1)c1cccs1 (centres undefined) — lower, -27.1%
- O=C(c1cccc(F)c1)N1C[C@@H](CN2CCCCC2)[C@@H](CO)C1 — higher, 0.9976%
- COc1ccncc1NC(=O)C1(c2ccc(F)cc2)CCC1 — higher, -2.782%
- Cc1ccc(OC2(C(=O)O)CCN(C(=O)c3cccc(F)c3)CC2)cn1 — higher, 1.243%
- CNC(=O)C1(c2cnccn2)CCCN1C(=O)c1ccccn1 (centres undefined) — higher, 81.35%
- Cc1ccc(OC2(C(=O)O)CCN(C(=O)c3ccc(F)cc3)CC2)cn1 — higher, -2.115%
- CNC(=O)C1(c2cnccn2)CCCN1C(=O)c1cccc(F)c1 (centres undefined) — higher, 96.69%
- CNC(=O)C1(c2cnccn2)CCCN1C(=O)c1ccc(F)cc1 (centres undefined) — higher, 95.13%
- COc1ccc(CN2CCOC3(CCCN(c4cnccn4)C3)C2)cc1.O=C(O)C(F)(F)F.O=C(O)C(F)(F)F (centres undefined) — higher, -2.164%
- CNC(=O)C1(c2cnccn2)CCCN1C(=O)c1ccn(C)n1 (centres undefined) — higher, -6.037%
- CNC(=O)C1(c2cnccn2)CCCN1C(=O)c1ccc(OC)cc1 (centres undefined) — higher, 106.6%
- CNC(=O)c1nc2c(s1)CCN(C(=O)c1ccc(OC)cc1)CC2 — higher, -5.332%

From ChEMBL document CHEMBL3988442, “University of Dundee, Small-Polar-MMV Screening Library” (2021)
